B2AR ag: agonists of human beta-2 adrenergic receptor inducing internalization. P07550. Am2.2-beta2AR cells, FAP receptor internalization, flow cytometry. response, % (concentration not given with the values). hit rate 0.43% among 340,000. AID 504454;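 active = response above a set limit, near 3 SD of response in nonfluorescent compounds, cut at about 42% in these data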
NOD2-RIPK2 inh: blocks binding of human NOD2 to RIPK2 | O43353 | CHO BLA complementation NOD2-RIPK2, CCF4 ratio | inhibition, % at 4.98 µM | hit rate 0.38% among 360,000 | AID 624267; in the data active = inhibition above about 21%;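 also: 0% = vehicle only and 100% = reference blocker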
TLR4 MyD88 comp: TLR4-MyD88 interaction inhibition in cells. O00206+Q99836. HeLa CL3-4 TLR4/MyD88 BLA complementation, FRET ratio. inhibition, % at 8.4 µM. hit rate 0.18% among 200,000. AID 861; in the data active = inhibition above about 25%;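 also: 0% = vehicle and 100% = reference inhibitor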
Granule exo inh: blocks lytic granule exocytosis; TALL-104 LAMP-1 surface exposure, flow cytometry; cells stimulated with thapsigargin and PMA; inhibition, % at 10 µM; hit rate 0.66% among 360,000; AID 651702;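 active = inhibition above about 55%, limit read from the data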
TLR9-MyD88 block: blocks human TLR9 binding to MyD88; Q9NR96+Q99836; CHO BLA complementation TLR9-MyD88, CCF4 FRET ratio; inhibition, % at 4.98 µM; hit rate 0.21% among 340,000; AID 504734;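 active = inhibition above the mean over all tested compounds plus 3 SD, cut at about 21% in these data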;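 also: 0% = DMSO only wells and 100% = clavulanate BLA inhibitor control wells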
ABHD5 PLIN5 PPI: ABHD5-PLIN5 protein interaction inhibition; Split G. princeps luciferase complementation, luminescence, 4 h; inhibition, % at 4 µM; hit rate 0.78% among 360,000; Q00G26+Q8WTS1; AID 602281;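 active = inhibition above the mean inhibition across every tested compound plus 3 SD, cut at about 22% in these data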;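 also: 0% = DMSO only wells and the 100% control is not disclosed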
ABHD5 PLIN5 conf: ABHD5-PLIN5 interaction inhibition, confirmed; inhibition, % at 4 µM; hit rate 67% among 2,200; biochemical ABHD5-PLIN5 interaction, luminescence; shares compounds with ABHD5 PLIN5 PPI; in the data active = inhibition above about 23%;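 also: 0% = DMSO vehicle wells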
HNF4 split-luc: HNF4 split-luciferase signal hit, counter-screen; shares compounds with ABHD5 PLIN5 PPI; HNF4 dimerization, luminescence, biochemical; inhibition, % at 4 µM; hit rate 77% among 2,200; AID 651674;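 active = mean inhibition across replicate wells exceeding the computed hit threshold, cut at about 13% in these data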;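 also: light from luciferase halves that rejoin when HNF4 fusion proteins dimerize; 0% = DMSO only wells and the 100% control is not given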
NOD2-RIPK2 conf: NOD2-RIPK2 interaction inhibition confirmed; inhibition, % at 4.98 µM; shares compounds with NOD2-RIPK2 inh; CHO cells, NOD2-RIPK2 BLA complementation, CCF4 FRET; hit rate 70% among 1,200; AID 624370;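 active = mean inhibition across replicates above a set limit taken from the earlier primary screen, cut at about 21% in these data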;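 also: 0% = DMSO-only wells and the high end = clavulanate BLA-blocked wells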
NOD2 BLA counter: hits BLA reporter in NOD2-RIPK2 inhibitor counterscreen; AID 624371; hit rate 57% among 1,200; inhibition, % at 4.98 µM; CHO BLA reporter, CCF4 FRET ratio; shares compounds with NOD2-RIPK2 inh;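 active = mean inhibition above the low-control mean inhibition plus three low-control SD, cut at about 11% in these data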;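 also: 0% = DMSO only wells and 100% = clavulanate high control wells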
Exocytosis CP01: blocks lytic granule exocytosis; hit rate 11% among 1,500; TALL-104 cells, LAMP-1 externalization, flow cytometry; stimulated with PMA plus thapsigargin; shares compounds with Granule exo inh; inhibition, % at 10 µM; in the data active = inhibition above about 60%;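 also: 0% = stimulated vehicle wells and 100% = unstimulated wells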
Starred values were filed as active, the others as inactive; ? = inconclusive; nt = not tested or not shown; + = active, no number. The list is not random: actives were taken first. Their share in the collection is about 2%.

SMILES	B2AR ag	NOD2-RIPK2 inh	TLR4 MyD88 comp	Granule exo inh	TLR9-MyD88 block	ABHD5 PLIN5 PPI	NOD2-RIPK2 conf	NOD2 BLA counter	others
Cc1cc(N2CCOCC2)ccc1/C=C\[N+](=O)[O-]	42.5*	51.3*	14.2	-3.3	7.0	77.0*	55.3*	3.8	ABHD5 PLIN5 conf=97.2*;HNF4 split-luc=98.6*
O=C(NC1CCCCC1)c1nn2c(C(F)(F)F)cc(-c3ccco3)nc2c1Br	-5.1	0.4	-17.3	1.0	15.8	9.9	nt	nt
CCOc1cc(/C=C\[N+](=O)[O-])ccc1OCC(=O)Nc1ccccc1C	112.4*	88.8*	15.9	52.3	20.1	55.3*	96.9*	13.2*	ABHD5 PLIN5 conf=95.6*;HNF4 split-luc=102.1*
FC(F)(F)c1ccccc1Cc1c(-c2ccccc2)nc2ccc(Cl)cn12	nt	-8.7	nt	-5.0	nt	-9.2	nt	nt
COc1cccc(Sc2nc(-c3ccccc3)ncc2S(C)(=O)=O)c1	0.5	-5.0	nt	64.9*	8.4	-3.8	nt	nt	Exocytosis CP01=1.9
Cc1ccc(CS(=O)(=O)c2ncc(Cl)c(C(=O)Nc3nnc(C(C)C)s3)n2)cc1	13.7	48.0*	nt	-0.8	11.2	56.6*	44.8*	30.8*	ABHD5 PLIN5 conf=87.2*;HNF4 split-luc=55.4*
Cc1c(-n2c(O)c(C3=c4ccccc4=NC3=O)sc2=O)c(=O)n(-c2ccccc2)n1C	7.3	-0.8	-5.4	-3.1	0.5	-4.5	nt	nt
CN(C(=O)C1Cc2c(-c3ccc(Cl)cc3)ccnc2O1)c1ccccc1 (configuration not stated)	nt	-11.3	nt	-2.9	nt	-0.3	nt	nt
N#Cc1cc(Oc2cccc3cccnc23)c(-n2nnc3ccccc32)cc1C#N	13.0	70.1*	3.0	99.0*	19.4	69.5*	-11.3	-3.1	ABHD5 PLIN5 conf=13.0;HNF4 split-luc=50.5*;Exocytosis CP01=-11.1
Cn1c2ccccc2c2cc(/C=N/NC(=O)c3ccc(O)cc3O)ccc21	4.5	-0.3	nt	15.4	-4.3	3.2	nt	nt
CC(=O)N1CCC(C(=O)N2c3ccccc3N=C(c3ccc(C(F)(F)F)cc3)C2C(=O)NC(C)C)CC1 (configuration not stated)	nt	3.2	nt	1.0	nt	-3.7	nt	nt
Cc1cccc(NC(=O)CN2C(=O)N/C(=C/c3ccc(C)o3)C2=O)c1	9.1	-6.3	-8.1	84.8*	2.2	61.2*	nt	nt	ABHD5 PLIN5 conf=35.2*;HNF4 split-luc=98.7*;Exocytosis CP01=-12.4
COC(C[C@@H](O)[C@H](C)[C@@H](O)COCc1ccccc1)OC	6.7	8.6	nt	69.5*	-4.3	0.2	nt	nt	Exocytosis CP01=-4.9
O=C(NCC(c1cccs1)N1CCOCC1)c1ccccc1NS(=O)(=O)c1cccc([N+](=O)[O-])c1 (configuration not stated)	1.3	-4.0	0.9	-4.0	3.5	-4.4	nt	nt
C=C1C(=O)[C@]23C[C@H]1CCC2[C@]1(C)CCC[C@@](C)(C(=O)O)C1C[C@@H]3O (some centres not stated)	nt	22.2*	nt	13.0	nt	51.2*	32.7*	2.1	ABHD5 PLIN5 conf=46.3*;HNF4 split-luc=102.1*
O=C(Cn1sc2ccccc2c1=O)Nc1ccc(F)cc1	nt	24.8*	nt	64.5*	10.6	58.4*	25.2*	1.2	ABHD5 PLIN5 conf=68.8*;HNF4 split-luc=115.2*;Exocytosis CP01=103.6*
CCn1nnc2cc(C(=O)N3CCC(C(=O)OC)CC3)ccc21	2.9	-1.8	nt	-1.2	-8.2	-0.4	nt	nt
COC(=O)[C@@H]1C[C@@]2(O)[C@H](O)[C@H](O)[C@H](O)C[C@H]2N1Cc1ccc(-c2ccccc2)cc1	5.1	-4.0	nt	5.7	-3.4	4.9	nt	nt
COc1ccc(C(=O)/C=C2/C(=O)Nc3ccccc32)c(OC)c1	22.6	31.4*	nt	7.9	4.8	69.2*	29.7*	-1.5	ABHD5 PLIN5 conf=94.7*;HNF4 split-luc=98.2*
COc1ccc(N2C(=O)CC(Sc3nnc(-c4ccccc4)o3)C2=O)cc1 (configuration not stated)	2.1	6.5	0.7	57.1*	3.6	42.9*	nt	nt	ABHD5 PLIN5 conf=55.2*;HNF4 split-luc=82.9*;Exocytosis CP01=86.9*
CCOc1ccccc1CN1CCN(Cc2[nH]c3ccccc3c2C)CC1CCO (configuration not stated)	24.3	3.9	5.8	67.3*	3.8	27.1*	nt	nt	ABHD5 PLIN5 conf=6.5;HNF4 split-luc=-1.1;Exocytosis CP01=-13.0
NC(CSS(=O)(=O)O)=NCCC12CC3CC(CC(O)(C3)C1)C2	5.4	-10.1	-1.3	1.2	-11.4	-30.5	nt	nt
COc1ccc(NC(=S)N(CCCN2CCCC2)Cc2cccn2Cc2ccc(Cl)cc2)cc1Cl	24.9	5.0	8.7	68.7*	6.8	30.5*	nt	nt	ABHD5 PLIN5 conf=12.6;HNF4 split-luc=-9.9;Exocytosis CP01=43.5
O=[N+]([O-])c1ccc(N/N=C/c2cccc(O)c2)cc1	-8.6	21.5*	nt	15.4	6.8	-10.8	24.1*	32.4*
O=C1CC(Sc2nnc(-c3ccccc3O)o2)C(=O)N1c1ccccc1 (configuration not stated)	-3.7	10.2	-5.4	30.0	-9.3	15.6	nt	nt
SMILES	B2AR ag	NOD2-RIPK2 inh	TLR4 MyD88 comp	Granule exo inh	TLR9-MyD88 block	ABHD5 PLIN5 PPI	NOD2-RIPK2 conf	NOD2 BLA counter	others
CC1(C)CC(=O)C(C(c2ccc3c(c2)OCO3)C2C(=O)CC(C)(C)CC2=O)C(=O)C1	nt	0.3	nt	14.4	nt	14.6	nt	nt
CSc1ccccc1OCc1cc(C(=O)N2CCC(Oc3cccnc3)CC2)no1	-5.0	2.5	nt	2.3	1.1	6.2	nt	nt
Clc1ccc(/C=C/c2nc3ccccc3[nH]2)cc1	-0.9	5.0	2.5	1.9	2.0	-0.9	nt	nt
C=CC(=O)N1C/C(=C/c2ccc(Cl)cc2)C(=O)/C(=C\c2ccc(Cl)cc2)C1	25.0	45.1*	nt	86.5*	8.5	94.3*	54.4*	6.9	ABHD5 PLIN5 conf=104.1*;HNF4 split-luc=109.6*
C=CCOc1ccccc1C(=O)/C=C1/C(=O)Nc2ccccc21	-5.7	65.2*	nt	9.6	17.2	84.6*	54.6*	-0.1	ABHD5 PLIN5 conf=95.3*;HNF4 split-luc=96.6*
FC(F)(F)c1cccc(NC(=S)N(CCCN2CCCC2)Cc2cccn2Cc2ccc(Cl)cc2)c1	20.5	7.6	4.0	68.3*	-1.7	41.8*	nt	nt	ABHD5 PLIN5 conf=12.1;HNF4 split-luc=-12.4;Exocytosis CP01=21.9
Cn1cnc([N+](=O)[O-])c1S(=O)(=O)Oc1cccc2ccccc12	21.3	56.1*	nt	3.2	14.7	76.3*	54.8*	1.3	ABHD5 PLIN5 conf=76.0*;HNF4 split-luc=105.9*
Cc1ccc(S(=O)(=O)N(Cc2ccc(Cl)cc2)c2ccccc2C(=O)O)cc1	-5.1	-5.0	nt	6.3	3.6	1.4	nt	nt
CCc1nnc(NC(=O)c2nc(S(=O)(=O)Cc3cccc(C)c3)ncc2Cl)s1	13.7	34.2*	nt	?	7.5	33.0*	28.1*	19.4*	ABHD5 PLIN5 conf=81.5*;HNF4 split-luc=49.2*
CC(C)Cc1ccc(C(C)CC2=CCC(CN(C)C)C2=O)cc1 (configuration not stated)	24.1	-9.7	nt	66.1*	-3.6	38.0*	nt	nt	ABHD5 PLIN5 conf=82.0*;HNF4 split-luc=80.6*;Exocytosis CP01=-4.2
N#Cc1c(-c2ccccc2)cc(-c2ccco2)c(C#N)c1N	nt	nt	0.1	nt	nt	nt	nt	nt

High-throughput results from PubChem.
